22 molecules from PubChem BioAssay (EPA / NIEHS) can be followed below.

Calls of active or inactive are those of the source. Rule for the calls: active = hit-call score of the fitted dose curve at least 0.9, where 1 is the maximum; inactive = score below 0.9.

The nature of the first assay: CCTE_Harrill_HTTr_Viability_MCF7: CCTE's 6-hour Cell Viability Assessment for the High-Throughput Transcriptomics (HTTr) Platform, in MCF-7 cells cultured in DMEM + 10% fetal bovine serum, Harrill Lab (AID 2284010). An outline of the steps:
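Membrane integrity was scored by high-content imaging of propidium iodide dye exclusion after a 6 h exposure across an eight-point dilution series. Data were fitted bidirectionally relative to DMSO as negative control and baseline.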
Regarding `CCCN(CCC)c1c([N+](=O)[O-])cc(C(F)(F)F)cc1[N+](=O)[O-]`, the result was inactive.

With `CCC(C)(C)C(=O)OC1=C(c2ccc(Cl)cc2Cl)C(=O)OC12CCCCC2`, the result was inactive.

Consider `Oc1ccc(Cl)cc1Cc1ccccc1`, for which the result was inactive.

For `O=[N+]([O-])/N=C1\NCCN1Cc1ccc(Cl)nc1`, the result was inactive.

As for `N#Cc1c(Cl)c(Cl)c(Cl)c(C#N)c1Cl`, the outcome was inactive.

On to `O=C(O)CCCOc1ccc(Cl)cc1Cl`, for which the result was inactive.

For `O=[N+]([O-])c1c(Cl)c(Cl)c(Cl)c(Cl)c1Cl`, the outcome was inactive.

`CC[C@H](C)[C@H]1O[C@]2(C=C[C@@H]1C)C[C@@H]1C[C@@H](C/C=C(\C)[C@@H](O[C@H]3C[C@H](OC)[C@@H](O[C@H]4C[C@H](OC)[C@@H](O)[C@H](C)O4)[C@H](C)O3)[C@@H](C)/C=C/C=C3\CO[C@@H]4[C@H](O)C(C)=C[C@@H](C(=O)O1)[C@]34O)O2` (tested in a mixture with another compound): the outcome was inactive.

As for `CCC(C)(NC(=O)c1cc(Cl)c(C)c(Cl)c1)C(=O)CCl` (centres undefined), the result was inactive.

With `CCC(C)Nc1c([N+](=O)[O-])cc(C(C)(C)C)cc1[N+](=O)[O-]` (centres undefined), the result was inactive.

Turning to `CCOCN(C(=O)CCl)c1c(C)cccc1CC`, the result was inactive.

For `O=S1OCC2C(CO1)C1(Cl)C(Cl)=C(Cl)C2(Cl)C1(Cl)Cl` (centres undefined), the outcome was inactive.

Consider `C#CCN1C(=O)COc2cc(F)c(N3C(=O)C4=C(CCCC4)C3=O)cc21`, for which the outcome was inactive.

As for `CC(C)(C)C(O)/C(=C\c1ccc(Cl)cc1Cl)n1cncn1` (centres undefined), the outcome was inactive.

As for `CCOC1Oc2ccc(OS(C)(=O)=O)cc2C1(C)C` (centres undefined), the result was inactive.

`Oc1cc(Cl)ccc1Oc1ccc(Cl)cc1Cl`: the result was inactive.

In the case of `O=C(O)COc1ccc(Cl)cc1Cl`, the outcome was inactive.

In the case of `C[C@H]1[C@H](c2ccc(Cl)cc2)SC(=O)N1C(=O)NC1CCCCC1`, the result was inactive.

`Cc1[nH]c(=O)n(C(C)(C)C)c(=O)c1Cl`: the result was inactive.

In the case of `CC1(c2ccc(Oc3ccccc3)cc2)OC(=O)N(Nc2ccccc2)C1=O` (centres undefined), the result was inactive.

With `CCCN(CCOc1c(Cl)cc(Cl)cc1Cl)C(=O)n1ccnc1`, the outcome was inactive.

As for `COP(=S)(OC)Oc1ccc([N+](=O)[O-])cc1`, the result was inactive.

The next assay in a line: CCTE_Harrill_HTTr_Apoptosis_MCF7: CCTE's 6-hour Apoptosis Assessment for the High-Throughput Transcriptomics (HTTr) Platform, in MCF-7 cells cultured in DMEM + 10% fetal bovine serum, Harrill Lab (AID 2284011). An outline of the steps:
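MCF-7 (DMEM + 10% FBS), 384-well; 8-pt dilution series, 6 h chemical exposure; caspase-3/7 activation via CellEvent Caspase 3/7 Green, HCI; bidirectional fit vs DMSO.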
Consider `CCCN(CCC)c1c([N+](=O)[O-])cc(C(F)(F)F)cc1[N+](=O)[O-]`, for which the result was inactive.

For the molecule `CCC(C)(C)C(=O)OC1=C(c2ccc(Cl)cc2Cl)C(=O)OC12CCCCC2`, the result was inactive.

On to `Oc1ccc(Cl)cc1Cc1ccccc1`, for which the outcome was inactive.

As to `O=[N+]([O-])/N=C1\NCCN1Cc1ccc(Cl)nc1`, the result was inactive.

With `N#Cc1c(Cl)c(Cl)c(Cl)c(C#N)c1Cl`, the result was inactive.

For `O=C(O)CCCOc1ccc(Cl)cc1Cl`, the result was inactive.

For `O=[N+]([O-])c1c(Cl)c(Cl)c(Cl)c(Cl)c1Cl`, the outcome was inactive.

As to `CC[C@H](C)[C@H]1O[C@]2(C=C[C@@H]1C)C[C@@H]1C[C@@H](C/C=C(\C)[C@@H](O[C@H]3C[C@H](OC)[C@@H](O[C@H]4C[C@H](OC)[C@@H](O)[C@H](C)O4)[C@H](C)O3)[C@@H](C)/C=C/C=C3\CO[C@@H]4[C@H](O)C(C)=C[C@@H](C(=O)O1)[C@]34O)O2` (tested in a mixture with another compound), the outcome was inactive.

As to `CCC(C)(NC(=O)c1cc(Cl)c(C)c(Cl)c1)C(=O)CCl` (centres undefined), the result was inactive.

Consider `CCC(C)Nc1c([N+](=O)[O-])cc(C(C)(C)C)cc1[N+](=O)[O-]` (centres undefined), for which the result was inactive.

Consider `CCOCN(C(=O)CCl)c1c(C)cccc1CC`, for which the outcome was inactive.

For the molecule `O=S1OCC2C(CO1)C1(Cl)C(Cl)=C(Cl)C2(Cl)C1(Cl)Cl` (centres undefined), the outcome was inactive.

Consider `C#CCN1C(=O)COc2cc(F)c(N3C(=O)C4=C(CCCC4)C3=O)cc21`, for which the outcome was inactive.

Turning to `CC(C)(C)C(O)/C(=C\c1ccc(Cl)cc1Cl)n1cncn1` (centres undefined), the outcome was inactive.

In the case of `CCOC1Oc2ccc(OS(C)(=O)=O)cc2C1(C)C` (centres undefined), the result was inactive.

Consider `Oc1cc(Cl)ccc1Oc1ccc(Cl)cc1Cl`, for which the outcome was inactive.

In the case of `O=C(O)COc1ccc(Cl)cc1Cl`, the result was inactive.

Consider `C[C@H]1[C@H](c2ccc(Cl)cc2)SC(=O)N1C(=O)NC1CCCCC1`, for which the result was inactive.

Take `Cc1[nH]c(=O)n(C(C)(C)C)c(=O)c1Cl`: the result was inactive.

Regarding `CC1(c2ccc(Oc3ccccc3)cc2)OC(=O)N(Nc2ccccc2)C1=O` (centres undefined), the result was inactive.

On to `CCCN(CCOc1c(Cl)cc(Cl)cc1Cl)C(=O)n1ccnc1`, for which the outcome was inactive.

For the molecule `COP(=S)(OC)Oc1ccc([N+](=O)[O-])cc1`, the result was inactive.
